In PubChem BioAssay AID1159580 (chemical genetic matrix, 2015):
“And” between values parts separate entries of the source, which are not always exact repeats. Identical values can stand only once. Among all 5,500 compounds or so, about 2,000 (36%) were called active. Roughly 18% stayed inconclusive and do not appear here. Cut-off read from the data, not from the text of the source: active = normalized growth mostly below about 0.91 (no sharp cut-off); inconclusive = no clear call, values can overlap the other calls; inactive = mostly above about 0.92. The list shows a part of the results.

Assay: chemical genetic growth profiling, strain panel (AID 1159580);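 note: tested at 20 µM; growth read once vehicle control cultures reached saturation at 30 °C; 1 = growth at the plate median or of vehicle wells; lower values mean less growth of the strain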
Conditions: S. cerevisiae deletion strains, growth OD

Measured: normalized growth

CCCCCC(=O)O[C@]1(C(C)=O)CCC2C3CCC4=CC(=O)CC[C@]4(C)C3CC[C@@]21C (some centres undefined)
inactive: locus YAL013W, strain DEP1, hits give low values 1.02 | locus YAL021C, strain ccr4, hits give low values 1 | locus YAL026C, strain drs2, hits give low values 1.03 | locus YAL030W, strain snc1, hits give low values 1 | locus YBL061C, strain skt5, hits give low values 1 | locus YBR009C, strain hhf1, hits give low values 1.01 | locus YBR021W, strain FUR4, hits give low values 0.948 | locus YBR023C, strain chs3, hits give low values 0.985 | locus YBR171W, strain sec66, hits give low values 0.993 | locus YBR229C, strain ROT2, hits give low values 1.01 | locus YBR231C, strain swc5, hits give low values 0.991 | locus YBR279W, strain paf1, hits give low values 1 | locus YCL011C, strain gbp2, hits give low values 1.01 | locus YCL016C, strain dcc1, hits give low values 1 | locus YCL029C, strain bik1, hits give low values 1.01 | locus YCL061C, strain MRC1, hits give low values 0.971 | locus YCL069W, strain vba3, hits give low values 1.01 | locus YCR088W, strain abp1, hits give low values 0.995 | locus YDL005C, strain med2, hits give low values 0.996 | locus YDL035C, strain GPR1, hits give low values 1.02 | locus YDL040C, strain nat1, hits give low values 1.01 | locus YDL074C, strain BRE1, hits give low values 1.01 | locus YDL101C, strain DUN1, hits give low values 1.01 | locus YDL134C, strain PPH21, hits give low values 1.01 | locus YDL185W, strain tfp1, hits give low values 1.02 | locus YDL192W, strain arf1, hits give low values 1.01 | locus YDR001C, strain nth1, hits give low values 1.01 | locus YDR069C, strain doa4, hits give low values 0.995 | locus YDR101C, strain arx1, hits give low values 1.01 | locus YDR137W, strain rgp1, hits give low values 1.01 | locus YDR150W, strain NUM1, hits give low values 1.02 | locus YDR159W, strain sac3, hits give low values 0.976 | locus YDR162C, strain NBP2, hits give low values 0.996 | locus YDR195W, strain ref2 1.02 | locus YDR297W, strain sur2, hits give low values 1 | locus YDR318W, strain mcm21, hits give low values 1 | locus YDR334W, strain swr1, hits give low values 0.999 | locus YDR335W, strain msn5, hits give low values 1.01 | locus YDR388W, hits give low values 1.01 | locus YDR392W, strain spt3, hits give low values 0.91 | locus YDR502C, strain sam2, hits give low values 1.01 | locus YEL003W, strain gim4, hits give low values 1.02 | locus YEL037C, strain rad23, hits give low values 1 | locus YEL061C, strain CIN8 (second series), hits give low values 1 | locus YEL061C, strain CIN8, hits give low values 1 | locus YER015W, strain faa2, hits give low values 0.997 | locus YER016W, strain bim1, hits give low values 0.988 | locus YER110C, hits give low values 1.02 | locus YER111C, strain swi4, hits give low values 0.991 | locus YER155C, strain BEM2 (second series), hits give low values 1.01 | locus YER155C, strain BEM2, hits give low values 1.01 | locus YER167W, strain BCK2, hits give low values 1.01 | locus YFR010W, strain ubp6, hits give low values 1.02 | locus YGL078C, strain dbp3, hits give low values 1.01 | locus YGL086W, strain mad1, hits give low values 1.01 | locus YGL167C, strain pmr1, hits give low values 0.989 | locus YGL173C, strain kem1, hits give low values 1.01 | locus YGL227W, strain vid30, hits give low values 1 | locus YGL240W, strain doc1, hits give low values 0.976 | locus YGL248W, strain PDE1, hits give low values 1.01 | locus YGL253W, strain hxk2, hits give low values 1.01 | locus YGR135W, strain pre9, hits give low values 1.01 | locus YGR252W, strain gcn5, hits give low values 0.974 | locus YHR013C, strain ard1, hits give low values 1.01 | locus YHR027C, strain rpn1, hits give low values 0.999 | locus YHR030C, strain SLT2, hits give low values 1.03 and 0.978 | locus YHR079C, strain IRE1 (second series), hits give low values 1.01 | locus YHR079C, strain IRE1, hits give low values 0.976 | locus YHR094C, strain hxt1, hits give low values 1 | locus YHR129C, strain ARP1, hits give low values 1.01 | locus YHR142W, strain chs7, hits give low values 1.02 | locus YHR200W, strain rpn10, hits give low values 1.01 | locus YIL066C, strain RNR3, hits give low values 1.02 | locus YIL073C, strain SPO22, hits give low values 1.04 | locus YIL125W, strain kgd1, hits give low values 1.01 | locus YIR030C, strain dcg1, hits give low values 1.01 | locus YJL092W, strain hpr5, hits give low values 1.01 | locus YJL095W, strain BCK1 (second series), hits give low values 1 | locus YJL095W, strain BCK1, hits give low values 1.02 and 0.987 | locus YJL115W, strain asf1, hits give low values 1 | locus YJL129C, strain trk1, hits give low values 0.946 | locus YJL134W, strain LCB3, hits give low values 0.98 | locus YJL154C, strain vps35, hits give low values 1.02 | locus YJL164C, strain tpk1, hits give low values 1.01 | locus YJL166W, strain qcr8, hits give low values 1 | locus YJL168C, strain set2, hits give low values 1.01 | locus YJL187C, strain SWE1 (second series), hits give low values 1.01 | locus YJL187C, strain SWE1, hits give low values 0.997 | locus YJR043C, strain POL32, hits give low values 1.01
